From PubChem BioAssay
Shown are actives, neighbours in structure and some others; about 9.8% of the full set was active somewhere.
HPGD block: HPGD (human) dehydrogenase inhibition. hit rate 4.3% among 150,000. P15428. purified HPGD, NADH fluorescence kinetic, PGE2 substrate. Potency, µM, for the others: top-dose activity change, negative = inhibition, most hits filed as inhibitors; active = well fitted inhibition curve with a large enough effect, not every such curve was filed as active; inconclusive = small, poorly fitted or top-dose-only effect, or another doubt; inactive = no such curve, though single readings can be large or run the other way; also: potency is read from the fitted curve at half-maximal effect; % is scaled to controls: 0 for no effect and ±100 for the full control effect
Target sequence (P15428 whole entry, looked up): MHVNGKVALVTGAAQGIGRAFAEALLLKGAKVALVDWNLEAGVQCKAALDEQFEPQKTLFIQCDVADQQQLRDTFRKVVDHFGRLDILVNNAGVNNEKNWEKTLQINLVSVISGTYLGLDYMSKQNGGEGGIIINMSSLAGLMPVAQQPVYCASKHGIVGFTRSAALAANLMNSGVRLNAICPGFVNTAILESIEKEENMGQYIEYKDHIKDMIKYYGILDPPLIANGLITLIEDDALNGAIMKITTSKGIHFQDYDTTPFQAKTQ
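20 nM HPGD preincubated 15 min at room temperature with compound in 50 mM Tris-HCl pH 8, 0.01% Tween 20. Started with 1 mM NAD+ and 30 uM prostaglandin E2; NADH fluorescence (360/450 nm) read 5 times over 30-s intervals, last minus first.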
HTT ATP protect: cytoprotection in Huntington HTT-Q103 PC12 cell model | PC12 HTT-Q103 induced, cytoprotection, ATP luminescence, 40 h | Potency, µM (highest dose often 56.4 µM), without a hit: cytoprotection (ATP increase), actives largely listed as activators | hit rate 0.14% among 230,000 | AID 1471; also: potency is read from the fitted curve at half-maximal effect; % of control where 0% means no effect; nearly all actives have a fitted effect of over 45% in size
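Rat PC12, Q103 Htt exon1-GFP fusion, ecdysone promoter; tebufenozide inducer 100 nM final; compound titration; qHTS, 1500 cells/well; ATPlite luminescent read.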
ALDH1A1 inh: ALDH1A1 (human) enzyme inhibition; P00352; Purified ALDH1A1, NADH fluorescence, propionaldehyde substrate; Potency, µM (series often up to 75.3 µM), for the others: at the top dose activity, negative = inhibition, usual class: inhibitors; hit rate 7.3% among 220,000; active = well fitted inhibition curve with a large enough effect, not every such curve was filed as active; inconclusive = small, poorly fitted or top-dose-only effect, or another doubt; inactive = no such curve, though single readings can be large or run the other way;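 also: potency is read from the fitted curve at half-maximal effect; plate controls were no enzyme wells and a reference inhibitor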
HTT aggregate: mutant huntingtin aggregation inhibition; hit rate 1.1% among 220,000; Potency, µM (highest dose often 46.1 µM), without a hit: at the highest dose activity change, negative = inhibition, actives largely listed as inhibitors; PC12 HttQ103-GFP aggregates, Acumen cytometry, 40 h; also: potency is read from the fitted curve at half-maximal effect; % is scaled to controls: 0 for no effect and ±100 for the full control effect; nearly all actives have a fitted effect of over 60% in size
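Aggregates are detected as GFP objects 1–25 µm with signal 6 STDEV over background in lysates of induced PC12 cells. These carry Huntingtin exon 1 with 103 glutamines fused to GFP under an ecdysone promoter; compounds titrated.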
CBFb RUNX1 block: CBF-beta/RUNX1 interaction disruption | AlphaScreen CBFb-His/RUNX1-biotin binding, biochemical | Potency, µM (series often up to 59.8 µM), inactives show at the highest dose activity, negative = inhibition, hits mostly inhibitors | 230,000 tested, under 10 active | AID 1477; also: % of control where 0% means no effect
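Room-temperature protein-protein interaction test with 30 nM each of His-tagged CBF-beta and biotinylated RUNX1, 15 min with compound, then 90 min with nickel plus streptavidin beads. Signal read in AlphaScreen mode.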
JMJD2E inh: JMJD2E (human) inhibition | Potency, µM (titrated, usually from 57.1 µM), for inactives: top-dose activity change, negative = inhibition, hits mostly inhibitors | hit rate 1.6% among 230,000 | B2RXH2 | JMJD2E catalytic domain, FDH-coupled NADH fluorescence (FDH is formaldehyde dehydrogenase);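 also: potency is read from the fitted curve at half-maximal effect; 0% = wells with enzyme and -100% = buffer wells without enzyme; nearly all actives have a fitted effect of over 50% in size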
Target sequence (B2RXH2 1-337 limits assumed): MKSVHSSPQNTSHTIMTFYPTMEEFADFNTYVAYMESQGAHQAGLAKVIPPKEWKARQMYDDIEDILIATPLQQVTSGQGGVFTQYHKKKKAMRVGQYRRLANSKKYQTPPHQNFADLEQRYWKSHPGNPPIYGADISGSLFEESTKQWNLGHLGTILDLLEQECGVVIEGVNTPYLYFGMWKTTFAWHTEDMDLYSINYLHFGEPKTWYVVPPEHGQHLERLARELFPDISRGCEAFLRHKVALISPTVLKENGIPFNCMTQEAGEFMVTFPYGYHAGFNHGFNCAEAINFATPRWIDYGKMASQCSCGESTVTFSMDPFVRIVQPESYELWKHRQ
Numbers without * were called inactive; ? = inconclusive; . = not tested or not shown; [ ] = dose if it differs, or a comment. Unless noted, calls follow the shape of the dose curve; as a rule, active = well fitted curve in the direction sought with a large enough effect; inconclusive = small, poorly fitted or top-dose-only effect, or another doubt; inactive = no such curve, though single readings can be large; an effect the other way counts as inactive or inconclusive.

SMILES	HPGD block	HTT ATP protect	ALDH1A1 inh	HTT aggregate	CBFb RUNX1 block	JMJD2E inh
CCc1ccccc1N1CCN(S(=O)(=O)c2cc(OC)ccc2OC)CC1	-18%	20%[10 µM]	?	?	28%	-1%
O=C1NC(=O)C(Nc2cccc3ccccc23)S1 (stereo not drawn)	?	5%[10 µM]	-6%	-2%	-7%	?
CCOC(=O)c1cn(CC(=O)Nc2ccc(OC)cc2OC)nn1	.	-20%	0%	11%	1%	2%
O=C(CSc1nc2ccccc2s1)N1CCN(C(=O)c2ccco2)CC1	-27%	-6%[10 µM]	14µM*	9%	8%	5%
CCN(CC)c1ccc(O)c(C=Nc2ccc(C)c(C)c2)c1	.	9%	?	4%	2%	-14%
CCOc1ccc(C2c3c(oc4ccccc4c3=O)C(=O)N2CCCN2CCOCC2)cc1 (stereo not drawn)	-18%	11%	6.3µM*	8%	2%	?
COC(=O)c1cc(=O)n(CCc2ccccc2F)c(=Nc2ccc(F)c(Cl)c2)s1	-11%	5%	9%	?	-3%	-3%
O=C(CSc1nc2ccc(Cl)cc2[nH]1)c1ccc2c(c1)OCO2	-16%	-26%	18µM*	2%	-1%	-8%
O=C1c2cccc3cccc(c23)C(=O)N1Cc1cccnc1	.	1%[10 µM]	.	5%[9.22 µM]	6%	?
CC1(C)Cc2c(c(N3CCCCC3)[nH]c(=S)c2C#N)CS1	-10%	3%	-3%	23%[9.22 µM]	-2%	0%
COc1ccc(/C=C(/NC(=O)c2ccc([N+](=O)[O-])cc2)C(=O)NC(C)(C)C)cc1	.	-50%	-3%	10%	-1%	3%
COC(=O)c1ccc(Nc2cc(C)nc3nc(C)nn23)cc1	-26%	-4%	7%	-12%	7%[2.36 µM]	10%
CC(C)NS(=O)(=O)c1ccc(NC(=S)NC(=O)c2cccc([N+](=O)[O-])c2)cc1	?	-9%[10 µM]	8.9µM*	12%	-9%	0%
OC[C@H]1OC(O)[C@@H](O)[C@@H](O)[C@@H]1O (stereo partly drawn)	.	.	.	.	19%	.
O=[N+]([O-])c1cccc(I)c1	-14%	-51%	7%	.	5%[21.7 µM]	.
CCCc1cc(=O)[nH]c(SCc2cc(C(=O)OC)c(C)o2)n1	16µM*	-5%	-10%	8%	5%	3%
O=C(NCCNCCO)C1(C(F)(F)F)C/C(=C\CCO)CCCO1 (stereo not drawn)	.	.	.	.	-5%	.
O=C(CSCc1ccccc1)NCc1ccc2c(c1)OCO2	20µM*	-1%	?	2%[9.22 µM]	0%	3%
Nc1nonc1C(=O)NCCN=Cc1cc(Cc2ccccc2)cc(Br)c1O	16µM*	-43%	-11%	?	3%	1%
CCn1c(N2CCN(CC(=O)c3c[nH]c4ccccc34)CC2)nc2c1c(=O)[nH]c(=O)n2C	-12%	-14%	22µM*	9%	0%	-13%
COc1ccc(C(=S)N2CCN(c3cccc(Cl)c3)CC2)c(OC)c1	.	.	20µM*	-10%	-23%	-10%
COC(=O)c1ccc(NC(=O)CSc2nnc(-c3ccncc3)n2N)cc1	-26%	-10%[0.074 µM]	25µM*	-4%	4%	4%
N#C[C@H](c1ccccc1)N1CCCN([C@@H](C#N)c2ccccc2)C1c1ccccc1O (stereo partly drawn)	-1%	-1%[10 µM]	2%[13.5 µM]	.	.	.
C=CCNCC(=O)N1N=C(c2ccc3ccccc3c2)CC1c1ccc(OC)cc1 (stereo not drawn)	.	-2%[10 µM]	?	13µM*	-3%	?
CCCCN(CC)C(=S)Nc1ccc2nc(N3CCN(C)CC3)cc(C)c2c1	.	2%[10 µM]	?	6%	14%	?
SMILES	HPGD block	HTT ATP protect	ALDH1A1 inh	HTT aggregate	CBFb RUNX1 block	JMJD2E inh
Cc1cc(C)c2c(c1)[C@@H]1C=CC[C@@H]1[C@H](c1ccc(S(=O)(=O)N3CCOCC3)cc1)N2	25µM*	.	25µM*	?	1%	?
Cn1c(=O)c2c(nc(CN3CCN(C(=O)c4ccco4)CC3)n2Cc2ccccc2)n(C)c1=O	-5%	-19%[0.074 µM]	13µM*	21%	0%	-5%
COc1c(Cl)cc(C(=O)NN)cc1Cl	.	-164%	2.2µM*	-28%	-2%	56%
COc1ccc(S(=O)(=O)NCC2CCCN(CC(C)(C)C)C2)cc1 (stereo not drawn)	.	15%[10 µM]	20µM*	-5%[9.22 µM]	4%	0%
COc1ccc(S(=O)(=O)NCC(c2cccnc2)N2CCN(c3ccccc3)CC2)cc1C (stereo not drawn)	-16%	-6%	13µM*	4%[9.22 µM]	-13%	2%
COc1cccc(OC)c1C(=O)Nc1nnc(-c2cccs2)s1	.	10%[10 µM]	7.9µM*	9%[9.22 µM]	-7%	?
CCOC(=O)c1c(NC(=O)/C=C/C(=O)O)sc(C)c1-c1ccc(C(C)(C)C)cc1	.	-196%	28µM*	?	-30%	-3%
COc1ccc(NS(=O)(=O)c2cccs2)c(OC)c1	-5%	-10%	-10%	-1%	1%	-5%
CC(C)c1cc(Nc2cccc(O)c2)cc(C(C)C)c1O	1%	8%	?	7%	-8%	0%
Cc1cc(C(=O)OCC(=O)N2CC(C)CC(C)C2)c(C)o1 (stereo not drawn)	-8%	18%	14µM*	-2%	5%	1%
COc1ccc(N2CCN(C3CC(=O)N(C)C3=O)CC2)cc1 (stereo not drawn)	2%	-12%[10 µM]	-7%	-1%	1%	2%
CC(Sc1nc(NC(C)(C)C)nc(N(C)C)n1)C(=O)Nc1ccccc1 (stereo not drawn)	.	-64%	7%	-6%	0%	-25%
CC(=O)/C=C/c1ccc(C)o1	.	11%	?	21%	?	-27%
O=C(O)[C@H]([C@H]1NCCS1)N1C(=O)c2ccccc2C1=O	.	6%[10 µM]	.	.	.	.
COc1cc(OC)c2c(C)cc(=O)oc2c1C(CCN1CCCC(C)C1)c1ccc(N(C)C)cc1 (stereo not drawn)	.	.	.	.	-20%	.
COc1cc(CN2CCN(c3ccccc3F)CC2)c([N+](=O)[O-])cc1OC	7%	18%[0.074 µM]	28µM*	-1%	-10%	21%
O=C(NNC(=S)NC1CCCCC1)c1ccc2c(c1)OCO2	-13%	12%[10 µM]	-11%	?	6%	0%
COc1ccccc1NC(=O)c1ccc(NC(=O)Cc2n[nH]c(=O)c3ccccc23)cc1	.	-13%[10 µM]	-14%	6%[9.22 µM]	0%	?
COc1ccccc1-n1c(=S)[nH]c2c(sc(=S)n2-c2ccccc2C)c1=O	.	-31%	?	-4%	0%	2%
CCCC(=O)OC1(C(=O)CO)CCC2C3CCC4=CC(=O)CCC4(C)C3C(O)CC21C (stereo not drawn)	1%	-98%	15%	.	1%	.
CCOC(=O)CC1C(=O)NCCN1c1nc2ccc(C)cn2c(=O)c1/C=C1\SC(=S)N(CC(C)C)C1=O (stereo not drawn)	.	-4%[10 µM]	.	-7%[9.22 µM]	4%	-5%
NC(=S)n1[nH]c(-c2ccc([N+](=O)[O-])cc2)c(N=Nc2cccc(Cl)c2)c1=O	.	?	?	?	-10%	-7%
